According to PubChem BioAssay AID1345085 (National Center for Advancing Translational Sciences (NCATS), 2018):
Inconclusive results are not listed. A call without a number means that no potency is given here. Activity calls are given as the source filed them. The call rests on the fitted dose curve; in most records, active means well fitted cell-killing curve with a large enough effect; inconclusive means small, poorly fitted or top-dose-only effect, or effect the other way; inactive means no such curve, though single readings can be large or run the other way.

System: SKOV3
Assay: Confirmatory qHTS for gynecologic anti-cancer compounds from libraries of approved drugs and bioactive compounds; further: nearly all actives have a fitted effect of over 55% in size
Conditions: gynecologic cancer cell panel viability, ATPlite luminescence, 48 h; series mostly up to 57.6 µM
In short: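 Cells (1,000/well) were plated, left 16 h at 37 C/5% CO2, then given compound at 11 concentrations (1:3) from 57.5 uM to 0.977 nM for 48 h. ATPlite luminescence after 15 min at room temperature gave IC50 values.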
Potency means the concentration at half of the fitted maximal effect.

Compound | Potency
O=C(CCCCCCNC(=O)c1cnc(N(c2ccccc2)c2ccccc2)nc1)NO | 12.2 µM (active)
CCCCN(CCCC)C(=O)CN1C[C@H](c2ccc3c(c2)OCO3)[C@@H](C(=O)O)[C@@H]1c1ccc(OC)cc1 | inactive
COc1cc2c(Oc3ccc(-c4cnc(Nc5ccc(F)cc5)n(C)c4=O)cc3F)ccnc2cc1OCCCN1CCOCC1 | inactive
Cc1cc(Nc2nc(N[C@@H](C)c3ncc(F)cn3)ncc2Cl)n[nH]1 | inactive
CCC(=O)N1CCN(c2ccc(-n3c(=O)ccc4cnc5ccc(-c6cnc7ccccc7c6)cc5c43)cc2C(F)(F)F)CC1 | 0.0044 µM (active)
CCN[C@H]1C[C@H](C)S(=O)(=O)c2sc(S(N)(=O)=O)cc21 | inactive
c1cc(N[C@@H]2CCNC2)nc(-c2cnc3ccc(-c4cn[nH]c4)cn23)c1 | inactive
O=C(O)c1ccc(Nc2ncc3c(n2)-c2ccc(Cl)cc2C(c2c(F)cccc2F)=NC3)cc1 | inactive
CCOc1ccc(Nc2nc(-c3c(C)nc4ccccn34)cs2)cc1 | inactive
CC[C@]1(O)C[C@H]2CN(CCc3c([nH]c4ccccc34)[C@@](C(=O)OC)(c3cc4c(cc3OC)N(C=O)[C@H]3[C@@](O)(C(=O)OC)[C@H](OC(C)=O)[C@]5(CC)C=CCN6CC[C@]43[C@@H]65)C2)C1 | inactive
CNC(=O)c1ccccc1Sc1ccc2c(/C=C/c3ccccn3)n[nH]c2c1 | 19.3 µM (active)
CN1CCN(CCOc2cc(OC3CCOCC3)c3c(Nc4c(Cl)ccc5c4OCO5)ncnc3c2)CC1 | inactive
CNc1nc(Nc2ccc(C(=O)N3CCOCC3)cc2OC)ncc1Cl | inactive
CCC1C(=O)N(C)c2cnc(Nc3ccc(C(=O)NC4CCN(C)CC4)cc3OC)nc2N1C1CCCC1 (stereo not drawn) | 0.109 µM (active)
CC(C)C[C@H](NC(=O)[C@H](Cc1ccccc1)NC(=O)c1cnccn1)B(O)O | 3.06 µM (active)
Cc1ccc(C(=O)Nc2ccc(CN3CCN(C)CC3)c(C(F)(F)F)c2)cc1C#Cc1cnc2cccnn12 | 12.2 µM (active)
CN(c1nccc(=O)[nH]1)C1CCN(c2nc3ccccc3n2Cc2ccc(F)cc2)CC1 | inactive

Compound | Potency
Nc1ccn([C@@H]2O[C@H](CO)[C@@H](O)C2(F)F)c(=O)n1 | 1.37 µM (active)
COc1cccc2c1C(=O)c1c(O)c3c(c(O)c1C2=O)C[C@@](O)(C(=O)CO)C[C@@H]3O[C@H]1C[C@H](N)[C@H](O)[C@H](C)O1 | 0.432 µM (active)
COc1cc(Nc2ncc(F)c(Nc3ccc4c(n3)N(COP(=O)(O)O)C(=O)C(C)(C)O4)n2)cc(OC)c1OC | 5.44 µM (active)
COc1ccc2cc3[n+](cc2c1OC)CCc1cc2c(cc1-3)OCO2 | inactive
OCCNC1CCCc2c1[nH]c1ccc(-c3ccccc3)cc21 (stereo not drawn) | 30.6 µM (active)
Cc1cnc(Nc2ccc(CN3CCOCC3)cc2)nc1Nc1cccc(S(=O)(=O)NC(C)(C)C)c1 | 4.85 µM (active)
Cc1nc(Nc2ncc(C(=O)Nc3c(C)cccc3Cl)s2)cc(N2CCN(CCO)CC2)n1 | 21.7 µM (active)
CN(C)CC/C=C1\c2ccccc2COc2ccccc21 | inactive
CC(C)n1nc(-c2cc3cc(O)ccc3[nH]2)c2c(N)ncnc21 | 3.85 µM (active)
FC(F)(F)c1ccc(/C=C/c2nc(COc3ccc(CCCCn4ccnn4)cc3)co2)cc1 | inactive
Cc1cc(C(=O)N2CCN(c3cccc(Cl)c3)CC2)n(-c2ccccc2)n1 | 0.544 µM (active)
COc1cc2c(cc1-c1c(C)noc1C)ncc1[nH]c(=O)n(C(C)c3ccccn3)c12 (stereo not drawn) | inactive
O=C(CCCCCCC(=O)Nc1ccccc1)NO | 1.37 µM (active)
CNCc1ccc(-c2[nH]c3cc(F)cc4c3c2CCNC4=O)cc1 | inactive
CC(C)CC(=O)Nc1n[nH]c2c1CN(C(=O)C1CCN(C)CC1)C2(C)C | inactive
COc1cccc2c1C(=O)c1c(O)c3c(c(O)c1C2=O)C[C@@](O)(C(=O)CO)C[C@@H]3O[C@H]1C[C@H](N)[C@H](O[C@@H]2CCCCO2)[C@H](C)O1 | 0.685 µM (active)
